# Most compounds without a hit are left out; they make up all but 3.9% or so of the library.
# PLCb3 inh = inhibitors of human phospholipase C beta3; inhibition, % at 12.2 µM; Purified PLC-beta3, fluorogenic substrate, fluorescence; AID 720704; 370,000 compounds, 0.18% hits; Q01970; in the data active = inhibition above about 11%;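 also: 0% = median of compound wells on plate and 100% = full blocker control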
# AHR act = activators of human aryl hydrocarbon receptor; activation, % at 5 µM; AHR-responsive luciferase reporter cells, luminescence; AID 2796; 320,000 compounds, 2.5% hits; in the data active = activation above about 47%;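 also: 0% = vehicle wells and 100% = reference agonist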
# PLCg1 inh = inhibitors of human phospholipase C gamma1; P19174; purified PLC-gamma1, fluorogenic substrate, fluorescence; inhibition, % at 12.2 µM; 370,000 compounds, 0.84% hits; AID 720700; in the data active = inhibition above about 9.5%
# sPLA2-III inh = Blocks human group III sPLA2 activity; Q9NZ20; QFRET BODIPY PC-A2 liposome hydrolysis, fluorescence; inhibition, % at 12.2 µM; 370,000 compounds, 0.56% hits; AID 743126;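 active = inhibition above mean plus 3 SD of compounds lying within the high and low control bounds, cut at about 19% in these data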;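 also: 0% = median of test compound wells and 100% = no enzyme DMSO wells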
# CR mimetic SO = caloric restriction mimetics inhibiting age-related superoxide in yeast. S. cerevisiae aged cells, superoxide DHE fluorescence; stronger effect = lower value. superoxide response (% of plate mean), % at 10 µM. AID 2690. 330,000 compounds, 0.18% hits;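 active = superoxide response under a set limit, about three screen SD below normal, cut at about 65% in these data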;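 also: yeast aged for seven days with compound at 30 °C before DHE staining; 100% = average MFI of all compound-treated wells on the plate with controls excluded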
# HIF act = HIF pathway transcriptional activation. U2OS HRE-luciferase reporter, luminescence; normalized: DMSO 0%, desferrioxamine 100%. activation, % at 7.5 µM (by protocol). 300,000 compounds, 0.32% hits. AID 1910;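 active = mean activation of at least 10% of the iron chelator positive control signal, with at least half of replicates also reaching 10%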
# AHR act confirm = confirmation of human aryl hydrocarbon receptor activators; shares compounds with AHR act; human cells, AHR-responsive luciferase reporter, luminescence; activation, % at 9 µM; 2,300 compounds, 87% hits; AID 2845; in the data active = activation above about 49%;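 also: HepG2 hepatoma cells carrying a DRE-driven firefly luciferase reporter; 0% = vehicle wells and 100% = reference agonist wells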
# PXR counter = counter-screen for AHR activators: human PXR activators; shares compounds with AHR act; cell-based PXR reporter, luciferase luminescence; activation, % at 11.6 µM; 2,300 compounds, 88% hits; AID 434939; in the data active = activation above about 11%;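 also: human hepatoma DPX-2 cells expressing full-length human PXR; 0% = DMSO and 100% = reference agonist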
# * hit, by the source's call; nt = no result shown.
SMILES,PLCb3 inh,AHR act,PLCg1 inh,sPLA2-III inh,CR mimetic SO,HIF act,AHR act confirm,PXR counter
Cc1nc(N)sc1-c1csc(Nc2cccc(C(=O)O)c2)n1,-41,nt,-7,-7,99,-1,nt,nt
COc1ccc(NC(=O)c2cc3ccccc3cc2OC)cc1,-86,96*,-67,-23,103,3,66*,12*
COCCn1c(SCC(=O)Nc2nc3ccccc3s2)nnc1-c1ccoc1C,4,17,-3,-9,96,-1,nt,nt
OCCN(CCO)CC(O)COc1ccc(Br)cc1 (stereo not given),8,-4,5,-1,89,0,nt,nt
CC(C)c1ccc(N(CC(=O)N2CCN(Cc3ccccc3)CC2)S(C)(=O)=O)cc1,-7,3,-1,-1,106,-1,nt,nt
Fc1ccc(N/N=C2/CC(c3ccccc3)Oc3ccccc32)c(F)c1 (stereo not given),-15,98*,-19,-4,107,1,90*,26*
Oc1ccc2ccccc2c1C1Nc2cccc3cccc(c23)N1,nt,21,nt,nt,93,0,nt,nt
COCCn1c(SCC(=O)Nc2ccccc2OC)nc2c([nH]c3ccccc32)c1=O,-8,85*,0,-1,123,0,84*,179*
O=C(NN=C1CCCCC1)c1cc(-c2ccccc2)n[nH]1,-2,121*,2,13,90,0,44,17*
COc1ccc(OC)c(-c2cc(C(=O)NCCCn3ccnc3)no2)c1,-41,0,-29,-12,102,0,nt,nt
O=C(Nc1ccccc1C(=O)Nc1ccccc1)c1ccccc1F,-5,83*,0,-1,106,0,65*,41*
COC(=O)[C@]12C[C@H](CC(=O)NCCc3ccccc3OC)C(=O)N(Cc3ccc(Cl)cc3Cl)C1=C[C@H](C(C)C)O[C@@H]2C1CC1,2,nt,0,-14,nt,nt,nt,nt
Cc1c(C(=O)/C=C/c2cccs2)oc2ccc(F)cc12,-2,81*,-1,-3,98,4,103*,76*
CCCCCN1CCCCC(NC(=O)c2ccccc2OC)C1=O (stereo not given),0,nt,0,-1,nt,nt,nt,nt
CN1CCCC(CC2Oc3ccccc3Sc3ccccc32)C1 (stereo not given),3,0,-1,-3,100,0,nt,nt
CC1(C(=O)NS(=O)(=O)c2ccccc2Cl)CCN1C(=O)Cc1ccccc1 (stereo not given),-1,nt,-4,2,nt,nt,nt,nt
COc1cc2c3c(c1)C1(C(=O)N3C(C)(C)C=C2C)C(C#N)=C(N)Oc2cc(O)ccc21 (stereo not given),1,93*,0,-38,78,0,39,2
CCC[C@H](/C=C/C(=O)OC(C)(C)C)Sc1ccc(N)cc1,-1,nt,-1,7,nt,nt,nt,nt
Cc1cccc(N/C(N)=N/c2nc(C)cc(C)n2)c1,-1,81*,1,-1,98,1,50*,12*
CC(C)(C)c1ccc(NC(=O)C2=CC=CN3CCS(=O)(=O)N=C23)cc1,-11,10,-7,11,113,nt,nt,nt
Cc1c2ccccc2nc2c(F)c(N(C)C)c(F)c(F)c12,-78,122*,-72,-9,92,0,14,46*
Fc1ccc(-c2csc(Nc3ccccn3)n2)cc1,-6,83*,1,0,105,2,107*,18*
O=C(Nc1nc2c(Cl)cccc2s1)c1ccc(Br)o1,-56,102*,-37,-11,117,1,105*,67*
O=C(c1cccc([N+](=O)[O-])c1)N1CCN(c2cccc(Cl)c2)CC1,3,-3,9,4,100,2,nt,nt
Cc1ccccc1NC(=O)Cn1nnc(C(=O)NCc2ccco2)c1N,0,7,-1,3,79,1,nt,nt
COc1cccc(Nc2nc(-c3cccnc3)cs2)c1,-7,108*,-1,3,102,3,127*,13*
CC1Cc2ccccc2N1C(=O)COc1ccc2c(c1)OCO2 (stereo not given),-11,84*,0,13,90,1,95*,66*
